# Measurements as given in PubChem BioAssay (NCATS).
# A number with no mark means an inactive call. Records with an inconclusive call do not appear. Activity calls are given as the source filed them. Unless noted, calls come from the whole dose curve; as a rule, active = well fitted curve in the direction sought with a large enough effect; inconclusive = small, poorly fitted or top-dose-only effect, or another doubt; inactive = no such curve, though single readings can be large; an effect the other way counts as inactive or inconclusive.
# Tests used:
# [1] = target: Cytochrome P450 2C9 (Homo sapiens) (UniProt P11712); test: qHTS Assay for Inhibitors and Substrates of Cytochrome P450 2C9 (AID 883); conditions: recombinant CYP2C9, luciferin-H luminescence, 60 min; series mostly up to 57.1 µM; note: nearly all actives have a fitted effect of over 60% in size; note: potency is the fitted concentration of half-maximal effect; for activity change, negative = inhibition: % is set by controls: 0 for no effect and ±100 for the full control effect
# How it was run: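 Signal: luciferase luminescence reporting luciferin produced by CYP2C9. Conditions: 10nM enzyme, Luciferin-H 100uM at KM, 25mM KPO4, 37C, 60 min NADPH-driven reaction. Reference: 57uM sulphaphenazole as 100% inhibition.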
# [2] = target: Cytochrome P450 2C19 (Homo sapiens) (UniProt P33261); test: qHTS Assay for Inhibitors and Substrates of Cytochrome P450 2C19 (AID 899); conditions: recombinant CYP2C19, luciferin-H EGE luminescence; series mostly up to 57.1 µM; note: nearly all actives have a fitted effect of over 60% in size; note: potency is the fitted concentration of half-maximal effect
# How it was run: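 Signal comes from luciferase acting on luciferin released by CYP2C19-mediated hydroxylation of Luciferin-H EGE, 10uM (KM). Assay mix: 5nM enzyme, 50mM KPO4; 60 min at 37C with NADPH regeneration. Data normalized against 57uM ketoconazole.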
# [3] = qHTS Assay for Identification of Small Molecule Agonists for Hypoxia Response Element Signaling Pathway (AID 914; active = well fitted activation curve with a large enough effect in the signal ratio, with a control signal flat, not every such curve was filed as active; the % refers to the signal ratio; note: potency is the fitted concentration of half-maximal effect; for activation: % of control where 0% means no effect); conditions: ME-180 (cervical carcinoma) HRE-bla reporter, beta-lactamase ratio, CoCl2, 17 h; activation: hits give high values
# How it was run: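 A beta-lactamase reporter under hypoxia response element control in ME-180 cells served as the system. Compound titrations plus EC50 CoCl2 ran 17 h at 37 degrees Celsius; AC50 values were fitted from %Activity.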
# [4] = target: DNA dC->dU-editing enzyme APOBEC-3G (Homo sapiens) (UniProt Q9HC16); test: qHTS for inhibitors of Vif-A3G interactions: Validation (AID 588379); conditions: Vif-A3G protein interaction assay; series mostly up to 46.1 µM; note: 0% is about no effect
# How it was run: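 HeLa cells stably expressing Vif and A3G-eYFP, 700 cells/well, incubated overnight at 37 deg C, then exposed to compound overnight at 37 deg C. Inhibition of Vif-mediated degradation read as increased yellow fluorescence (Ex 488/Em 500-530) by laser-scanning cytometry.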
# [5] = target: Rap guanine nucleotide exchange factor 3 (Homo sapiens) (UniProt O95398); test: Counterscreen qHTS for antagonist of cAMP-regulated guanine nucleotide exchange factor 3 (EPAC1) (AID 1645888); conditions: Rap1B-BODIPY-GDP nucleotide exchange, fluorescence; series mostly up to 154 µM;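 note: fluorescence loss as bound BODIPY-GDP is released from Rap1B; % of control where 0% means no effect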
# How it was run: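 Rap1B–BODIPY-GDP (250 nM) with 50 uM GDP; compounds pin-transferred to 9.74 nM–152 uM final (activator) or from 7.32 nM upwards (inhibitor). Fluorescence Ex/Em 480/540 nm read at 5 and 30 min, then after adding cAMP or buffer, at room temperature.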
# [6] = target: Cytochrome P450 2D6 (Homo sapiens) (UniProt P10635); test: qHTS Assay for Inhibitors and Substrates of Cytochrome P450 2D6 (AID 891); conditions: recombinant CYP2D6, luciferin-ME EGE luminescence; series mostly up to 57.1 µM; note: nearly all actives have a fitted effect of over 60% in size; note: potency is the fitted concentration of half-maximal effect;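 for activity change, negative = inhibition: luciferin methyl ether substrate demethylated by CYP2D6 with NADPH regeneration; % is set by controls: 0 for no effect and ±100 for the full control effect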
# How it was run: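 Human CYP2D6 (5 nM) with 30 uM Luciferin-ME EGE (at Km) in 100 mM KPO4, compound preincubated 10 min, then NADPH regeneration system for 60 min at room temperature. Luciferin read by luminescence; normalized to 1.43 uM quinidine.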
# [7] = target: Dual specificity protein kinase CLK4 (Homo sapiens) (UniProt Q9HAZ1); test: qHTS Assay for Inhibitors of CDC-like Kinase 4 (Kinase-Glo Assay) (AID 1770); conditions: recombinant Clk4, Kinase-Glo ATP depletion luminescence; series mostly up to 66.7 µM; note: potency is the fitted concentration of half-maximal effect; nearly all actives have a fitted effect of over 65% in size
# How it was run: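 Substrate mix (RS peptide 100 uM, ATP 1 uM) dispensed, compound pinned in, then Clk4 added to 25 nM final. Incubated 4.5 h at RT; Kinase-Glo reagent added, luminescence read after 5 min.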
# [8] = target: Dual specificity protein kinase CLK4 (Homo sapiens) (UniProt Q9HAZ1); test: qHTS Assay for Inhibitors of CDC-like Kinase 4 (ADP-Glo Assay) (AID 1771); conditions: recombinant CLK4, ADP-Glo luminescence; series mostly up to 80 µM; note: potency is the fitted concentration of half-maximal effect; nearly all actives have a fitted effect of over 70% in size
# How it was run: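 Clk4 (25 nM) was incubated 1 hr at room temperature with 100 uM RS repeat peptide and 1 uM ATP in buffer with 2 mM MgCl2, 0.5 mM EGTA, 2.5 mM DTT. ADP formed was quantified by ADP-Glo luminescence.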
# [9] = target: Dual specificity protein kinase CLK4 (Homo sapiens) (UniProt Q9HAZ1); test: qHTS Assay for Inhibitors of CDC-like Kinase 4 (ADP-FP Assay) (AID 1795); conditions: Transcreener ADP fluorescence polarization; series mostly up to 50 µM; note: nearly all actives have a fitted effect of over 60% in size; note: potency is the fitted concentration of half-maximal effect;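 for activity change, negative = inhibition: recombinant human CLK4 phosphorylating RS repeat peptide at 1 µM ATP; % is set by controls: 0 for no effect and ±100 for the full control effect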
# How it was run: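 Clk4 6.25 nM; RS peptide 100 uM; ATP 1 uM; 25 mM Tris pH 7.5, 10 mM MgCl2; 1 h reaction. ADP detected via antibody/orange tracer FP displacement; TG003 positive control.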
# Chain of DNA dC->dU-editing enzyme APOBEC-3G (Homo sapiens) (Q9HC16 whole entry, looked up): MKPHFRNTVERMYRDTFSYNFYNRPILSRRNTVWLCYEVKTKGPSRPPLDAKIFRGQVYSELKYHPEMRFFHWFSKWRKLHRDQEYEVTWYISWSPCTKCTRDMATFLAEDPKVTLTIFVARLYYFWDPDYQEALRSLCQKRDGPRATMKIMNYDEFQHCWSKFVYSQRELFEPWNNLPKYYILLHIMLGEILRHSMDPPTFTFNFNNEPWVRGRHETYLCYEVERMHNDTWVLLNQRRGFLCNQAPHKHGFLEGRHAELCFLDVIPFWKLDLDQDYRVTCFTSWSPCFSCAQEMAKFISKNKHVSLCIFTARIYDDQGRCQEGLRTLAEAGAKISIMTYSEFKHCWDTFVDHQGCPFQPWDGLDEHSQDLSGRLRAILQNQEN
# Chain of Rap guanine nucleotide exchange factor 3 (Homo sapiens) (O95398 whole entry, looked up): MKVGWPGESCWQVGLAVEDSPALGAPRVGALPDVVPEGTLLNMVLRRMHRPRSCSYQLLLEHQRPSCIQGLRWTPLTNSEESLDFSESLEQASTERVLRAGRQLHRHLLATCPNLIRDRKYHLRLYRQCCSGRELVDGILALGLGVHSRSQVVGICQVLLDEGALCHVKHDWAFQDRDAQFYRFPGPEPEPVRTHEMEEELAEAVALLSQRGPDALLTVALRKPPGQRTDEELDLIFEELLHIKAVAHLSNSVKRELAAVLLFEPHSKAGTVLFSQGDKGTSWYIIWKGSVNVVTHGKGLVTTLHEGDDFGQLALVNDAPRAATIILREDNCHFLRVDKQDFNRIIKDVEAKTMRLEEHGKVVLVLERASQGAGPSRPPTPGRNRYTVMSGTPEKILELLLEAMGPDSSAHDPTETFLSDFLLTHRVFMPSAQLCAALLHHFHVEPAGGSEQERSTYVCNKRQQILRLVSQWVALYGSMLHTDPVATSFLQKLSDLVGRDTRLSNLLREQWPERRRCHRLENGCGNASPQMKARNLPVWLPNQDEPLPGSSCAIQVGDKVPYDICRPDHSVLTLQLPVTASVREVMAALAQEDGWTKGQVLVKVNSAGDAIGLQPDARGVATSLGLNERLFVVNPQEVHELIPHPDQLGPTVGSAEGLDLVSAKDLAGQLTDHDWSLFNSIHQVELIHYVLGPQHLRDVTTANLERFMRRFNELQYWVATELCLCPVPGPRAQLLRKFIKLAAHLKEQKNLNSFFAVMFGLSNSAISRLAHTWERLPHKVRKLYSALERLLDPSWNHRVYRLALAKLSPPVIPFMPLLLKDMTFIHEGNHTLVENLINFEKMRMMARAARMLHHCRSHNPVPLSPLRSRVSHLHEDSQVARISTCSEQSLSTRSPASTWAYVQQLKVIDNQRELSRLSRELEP
# Chain of Cytochrome P450 2C9 (Homo sapiens) (P11712 whole entry, looked up): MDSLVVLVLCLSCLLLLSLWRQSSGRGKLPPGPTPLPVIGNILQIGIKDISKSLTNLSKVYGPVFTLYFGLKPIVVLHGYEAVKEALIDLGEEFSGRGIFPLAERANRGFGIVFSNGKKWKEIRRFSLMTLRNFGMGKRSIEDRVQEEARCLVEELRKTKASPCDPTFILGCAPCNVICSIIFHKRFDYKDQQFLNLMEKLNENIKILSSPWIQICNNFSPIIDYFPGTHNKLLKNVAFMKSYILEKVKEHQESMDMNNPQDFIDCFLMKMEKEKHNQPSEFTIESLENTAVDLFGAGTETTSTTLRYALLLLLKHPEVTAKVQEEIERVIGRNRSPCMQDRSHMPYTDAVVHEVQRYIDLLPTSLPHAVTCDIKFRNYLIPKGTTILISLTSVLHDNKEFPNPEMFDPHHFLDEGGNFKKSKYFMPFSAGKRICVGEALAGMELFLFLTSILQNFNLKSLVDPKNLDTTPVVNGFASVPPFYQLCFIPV
# Chain of Cytochrome P450 2D6 (Homo sapiens) (P10635 whole entry, looked up): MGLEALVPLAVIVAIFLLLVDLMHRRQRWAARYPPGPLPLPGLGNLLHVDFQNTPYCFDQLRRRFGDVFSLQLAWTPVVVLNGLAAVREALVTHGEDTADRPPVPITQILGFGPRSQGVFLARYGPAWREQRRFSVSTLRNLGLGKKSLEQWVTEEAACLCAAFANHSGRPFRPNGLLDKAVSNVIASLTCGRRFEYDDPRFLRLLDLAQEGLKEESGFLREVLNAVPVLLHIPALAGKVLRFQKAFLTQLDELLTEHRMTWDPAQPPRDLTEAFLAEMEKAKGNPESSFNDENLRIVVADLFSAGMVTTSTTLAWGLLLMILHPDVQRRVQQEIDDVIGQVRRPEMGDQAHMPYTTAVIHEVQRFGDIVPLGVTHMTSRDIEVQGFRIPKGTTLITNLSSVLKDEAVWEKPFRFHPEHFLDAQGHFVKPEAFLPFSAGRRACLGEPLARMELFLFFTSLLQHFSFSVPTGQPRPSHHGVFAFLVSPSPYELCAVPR
# Chain of Cytochrome P450 2C19 (Homo sapiens) (P33261 whole entry, looked up): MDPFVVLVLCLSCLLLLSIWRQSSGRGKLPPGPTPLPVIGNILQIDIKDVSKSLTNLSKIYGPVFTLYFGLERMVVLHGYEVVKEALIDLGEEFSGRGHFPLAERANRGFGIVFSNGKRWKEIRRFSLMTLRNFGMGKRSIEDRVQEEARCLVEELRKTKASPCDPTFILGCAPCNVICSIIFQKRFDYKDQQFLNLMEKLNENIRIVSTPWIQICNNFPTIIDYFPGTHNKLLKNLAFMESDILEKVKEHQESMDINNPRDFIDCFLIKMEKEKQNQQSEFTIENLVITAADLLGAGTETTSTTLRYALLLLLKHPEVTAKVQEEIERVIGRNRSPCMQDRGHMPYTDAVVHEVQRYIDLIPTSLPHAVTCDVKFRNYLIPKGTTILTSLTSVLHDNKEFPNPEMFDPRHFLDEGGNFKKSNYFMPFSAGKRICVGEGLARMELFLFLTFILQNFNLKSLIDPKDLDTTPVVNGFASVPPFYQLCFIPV
# Chain of Dual specificity protein kinase CLK4 (Homo sapiens) (Q9HAZ1 whole entry, looked up): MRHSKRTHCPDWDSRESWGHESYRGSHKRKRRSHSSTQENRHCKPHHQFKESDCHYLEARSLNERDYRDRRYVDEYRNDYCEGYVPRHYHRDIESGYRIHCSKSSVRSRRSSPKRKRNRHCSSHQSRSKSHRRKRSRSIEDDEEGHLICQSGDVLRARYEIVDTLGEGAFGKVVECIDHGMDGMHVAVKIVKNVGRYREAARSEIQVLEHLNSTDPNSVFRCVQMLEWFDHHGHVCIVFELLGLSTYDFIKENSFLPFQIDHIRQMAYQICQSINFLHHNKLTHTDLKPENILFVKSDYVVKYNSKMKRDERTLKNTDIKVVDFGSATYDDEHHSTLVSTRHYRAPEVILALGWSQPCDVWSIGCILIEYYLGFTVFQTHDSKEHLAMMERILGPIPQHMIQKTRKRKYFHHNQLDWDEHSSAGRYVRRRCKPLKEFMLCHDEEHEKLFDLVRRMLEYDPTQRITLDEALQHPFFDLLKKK
structure (smiles),measurement,setting,value
O=C(c1ccco1)N1CCC[C@@]2(CCN(c3cccc(-c4ccccc4)c3)C2)C1,Potency,[1],5.01 µM (active)
CC(C)CN1CCCC2(CCN(C(=O)c3ccco3)CC2)C1,Potency,[1],inactive
COc1ncc2nc(C)c(=O)n(CCC#N)c2n1,Potency,[1],inactive
same,Potency,[2],inactive
same,activation,[3],7.94%
CCNc1ncc2nc(-c3cc(F)cc(F)c3)c(=O)n(-c3ccccc3)c2n1,Potency,[3],2.51 µM (active)
COc1ccc(Oc2ncc3nc(-c4cccs4)c(=O)n(Cc4cccs4)c3n2)cc1,Potency,[3],3.16 µM (active)
COc1cccc(Cn2c(=O)c(CCc3ccccc3)nc3cnc(OC)nc32)c1,Potency,[1],6.31 µM (active)
CN=C1N[C@H](c2ccccc2)N(c2ccccc2)S1,outcome,[4],inactive
Cc1[nH]ccc2c1[nH]c1cc(=O)ccc12,outcome,[4],inactive
CCCCCCCNS(=O)(=O)c1cccc2c(Cl)cccc12,Potency,[2],0.126 µM (active)
same,outcome,[4],inactive
C=CCc1ccc(OC(=O)c2ccccc2)c(OC)c1,"activity change, negative = inhibition",[5],-3.32% [at 30.8 µM]
Oc1cc2c(c(Cl)c1O)CCNC[C@H]2c1ccccc1,outcome,[4],inactive
COc1ccc2[nH]cc(CCNc3nc(-c4ccc(C(=O)N(C)C)cc4)nc4ccccc34)c2c1,Potency,[2],3.16 µM (active)
CC[C@@]12CCCN3CCc4c(n(c5ccccc45)[C@](O)(C(=O)OC)C1)[C@H]32,Potency,[1],inactive
same,Potency,[6],0.251 µM (active)
same,Potency,[2],inactive
same,outcome,[4],inactive
COc1ccc2[nH]cc(CCNc3ncnc4ccc(-c5ccccc5C#N)cc34)c2c1,Potency,[1],0.316 µM (active)
same,Potency,[2],2 µM (active)
COc1ccccc1CNc1ncnc2ccc(-c3ccccc3C#N)cc12,Potency,[2],7.94 µM (active)
same,Potency,[7],6.31 µM (active)
CCCNC(=O)N1N=C(c2ccc(N)cc2)c2cc3c(cc2[C@H]1C)OCO3,outcome,[4],inactive
CCCC[P+](CCCC)(CCCC)Cc1ccc(NC(=O)[C@@H](Cc2ccc3ccccc3c2)NC(=NC2CCCCC2)NC2CCCCC2)cc1,outcome,[4],inactive
CN(Cc1ccco1)c1ncnc2ccc(-c3ccc4c(c3)OCO4)cc12,Potency,[2],0.631 µM (active)
same,outcome,[5],inactive
N[C@H](Cn1ccc(=O)c(O)c1)C(=O)O,outcome,[4],inactive
O=c1ccc2cc(O)c(O)cc2o1,Potency,[3],10 µM (active)
COc1cc2ccc(=O)oc2cc1O,Potency,[1],inactive
same,Potency,[6],inactive
same,Potency,[2],inactive
same,outcome,[4],inactive
COc1cc2c(cc1OC)C(=O)Cc1ccc3c(c1CN(C)CC2)OCO3,Potency,[1],inactive
same,Potency,[6],0.0251 µM (active)
same,Potency,[2],10 µM (active)
same,outcome,[4],inactive
Cc1cc(C)c(S(=O)(=O)Nc2ccccc2C(F)(F)F)c(C)c1,outcome,[4],inactive
N[C@@H](C(=O)O)c1ccc(O)c(C(=O)O)c1,Potency,[1],inactive
same,outcome,[4],inactive
COc1cccc(-c2cc(NCCc3c[nH]c4ccc(OC)cc34)ncn2)c1,Potency,[2],0.501 µM (active)
same,Potency,[7],4.47 µM (active)
same,Potency,[8],12.6 µM (active)
COc1ccc(-n2c(=O)c(-c3ccc(Cl)cc3)nc3cnc(N4CCOCC4)nc32)cc1,Potency,[3],0.631 µM (active)
Cc1ccccc1-c1ccc2ncnc(N(C)C)c2c1,Potency,[2],7.94 µM (active)
same,Potency,[7],15.8 µM (active)
same,Potency,[8],28.2 µM (active)
COc1ccc2[nH]cc(CCNc3ncnc4ccc(-c5ccc6c(c5)OCO6)cc34)c2c1,Potency,[1],0.126 µM (active)
same,Potency,[6],2.51 µM (active)
same,Potency,[2],1.58 µM (active)
same,Potency,[7],0.316 µM (active)
same,Potency,[8],0.282 µM (active)
same,Potency,[9],0.0708 µM (active)
O=[N+]([O-])c1cccc2c[nH]nc12,outcome,[4],inactive
C/C(=C\COc1cc(=O)[nH]c2ccccc12)CCC(O)C(C)(C)O (configuration not stated),outcome,[4],inactive
COc1cccc(-c2cncnc2NCc2ccc(OC)cc2OC)c1,Potency,[6],7.94 µM (active)
same,Potency,[2],1.26 µM (active)
COc1c(-c2ccc(O)c(O)c2)oc2cc(O)cc(O)c2c1=O,Potency,[1],inactive
same,Potency,[2],inactive
same,outcome,[4],inactive
same,outcome,[5],inactive
COc1cccc(-c2nc(Nc3ccncc3)c3ccccc3n2)c1,Potency,[2],3.16 µM (active)
Cc1ccccc1-c1ccc2ncnc(N(C)Cc3ccco3)c2c1,Potency,[8],14.1 µM (active)
same,Potency,[9],12.6 µM (active)
O=c1cc(-c2ccc(O)c(O)c2)oc2cc(OC3OC(CO)C(O)C(O)C3O)cc(O)c12 (configuration not stated),outcome,[4],inactive
COc1ccc(-c2cc(=O)c3c(OC)c(OC)c(OC)c(OC)c3o2)cc1,"activity change, negative = inhibition",[5],-8.95% [at 30.8 µM]
N#C/C(=C\c1ccc(O)c(O)c1)C(=O)NCCCCc1ccccc1,outcome,[4],inactive
COc1ccccc1CNc1ncnc2ccc(-c3cccnc3)cc12,Potency,[6],5.01 µM (active)
COCCNc1ncnc2ccc(-c3ccc(N(C)C)cc3)cc12,Potency,[7],8.91 µM (active)
same,Potency,[8],10 µM (active)
same,Potency,[9],inactive
CC1(C)[C@@H](O)CC[C@]2(C)C3C(=O)C=C4C5C[C@@](C)(C(=O)O)CC[C@]5(C)CC[C@@]4(C)[C@]3(C)CC[C@@H]12 (some centres not stated),outcome,[4],inactive
